These results are taken from PubChem BioAssay (NCATS).

Molecules are shown by their SMILES. Active and inactive are the calls of the source. The rule behind the calls is not given here.
Potency is the fitted concentration of half-maximal effect.

The experiment concerns HIV-1 nucleocapsid protein NCp7 (binding to TG oligonucleotide). The experiment in a line: HIV Nucleocapsid (AID 346).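 Note: potency is for inhibitors that block NC binding and lower polarization.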 To be noted: HIV-1 NC / fluorescein-TGTGTGTG probe, fluorescence polarization. An outline of the steps: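 Inhibition of nucleocapsid binding to single-stranded 5'-TGTGTGTG probe (10 nM) was measured by fluorescence polarization after 1 hr at room temperature with 100 nM protein under high-salt, zinc-containing, reducing conditions.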
As for `N#Cc1ccc(CN2CC[C@@]3(CCCN(S(=O)(=O)c4ccccc4)C3)C2)cc1`, the Potency is > 20 µM (inactive).
As to `O=C(c1ccncc1)N1CCC2(CC1)CN(c1ncccn1)C2`, the Potency is > 20 µM (inactive).
On to `CCNc1ncc2nc(-c3cn(C)c4ccccc34)c(=O)n(-c3ccccc3)c2n1`, for which the Potency was 16.4 µM (inactive).
With `Cc1noc(C)c1-c1nc(NCc2cccs2)c2ccccc2n1`, the Potency is > 20 µM (inactive).
In the case of `O=C(Nc1ccccc1)N1CCC2(CC1)CCN(C(=O)c1ccncc1)CC2`, the Potency was > 20 µM (inactive).
`COC(=O)N1CCC[C@@]2(CCN(C(=O)NC(C)C)C2)C1`: the Potency is > 20 µM (inactive).
The result for `CN(C)C(=O)c1ccc(-c2cc(NCc3cccnc3)ncn2)cc1` reads > 20 µM (inactive); that for `c1ccc(CNc2ccnc(-c3ccc4c(c3)OCO4)n2)cc1`, > 20 µM (inactive).
As for `O=S(=O)(c1ccccc1)N1CCC2(CCCN(c3ccccn3)C2)CC1`, the Potency is > 4 µM (inactive).
The result for `COc1cccc(Cn2c(=O)cnc3cnc(OCc4ccccc4)nc32)c1` reads > 20 µM (inactive).
Under `c1ccc(CNc2cc(-c3ccoc3)ncn2)cc1` stands > 20 µM (inactive); under `Cc1cccc(CNc2ccnc(-c3ccoc3)n2)c1`, > 20 µM (inactive).
As to `CS(=O)(=O)Nc1cccc(-c2cncnc2Nc2ccccc2)c1`, the Potency was > 20 µM (inactive).
`CC(C)CN1CC2(CCN(C(=O)c3cccc(F)c3)CC2)C1`: the Potency is > 20 µM (inactive).
Take `COC(=O)N1CCC2(CCN(Cc3ccccc3OC)CC2)CC1`: the Potency is > 20 µM (inactive).
Under `COc1ccc(NC(=O)N2CCCC3(CCN(C(=O)c4cc(C(F)(F)F)cc(C(F)(F)F)c4)CC3)C2)cc1` stands > 20 µM (inactive).
